Compound activity: PubChem BioAssay, several laboratories
Shown are actives, neighbours in structure and some others; about 8.7% of the full set was active somewhere.
DAT uptake mod: changed hDAT dopamine uptake under cocaine IC80, either direction, primary screen, cocaine antagonist project, cell-based, LLC-PK1 hDAT, [14C]-dopamine uptake, MLSMR; LLC-PK1 hDAT cells, [14C]-dopamine uptake with cocaine IC80; actives deviate in either direction; B-score at 10 µM; Sodium-dependent dopamine transporter (Homo sapiens), Q01959; 1.3% of 110,000 active; AID 449768, 2010;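 active means Z score or B-score, a plate-position-corrected score, falls beyond the plate's 99.7% confidence bounds, in either direction; inactive means both scores lie inside the 99.7% bounds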;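 further: scored against the spread of the other compound wells on the same plate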
PostGolgi ctrl: growth inhibition of yeast control strain, primary screen, counter-screen for post-Golgi transport modulator project; 5% of 98,000 active; inhibition, % at 10 µM; efflux-deficient yeast background strain, growth absorbance A615, 16 h
TNAP act mid DEA: human TNAP enzyme activators, primary screen, biochemical, luminescent, intermediate phosphate acceptor level. 64,000 tested, under 10 active. purified TNAP, CDP-star luminescence, 100 mM DEA, 30 min; active compounds read high; scale: 0 levamisole-inhibited, 1 vehicle-only enzyme. activation factor at 20 µM. AID 813, 2007;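 active means activation factor of at least 2 at 20 µM, relative to controls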
Target sequence (P05186 whole entry, looked up): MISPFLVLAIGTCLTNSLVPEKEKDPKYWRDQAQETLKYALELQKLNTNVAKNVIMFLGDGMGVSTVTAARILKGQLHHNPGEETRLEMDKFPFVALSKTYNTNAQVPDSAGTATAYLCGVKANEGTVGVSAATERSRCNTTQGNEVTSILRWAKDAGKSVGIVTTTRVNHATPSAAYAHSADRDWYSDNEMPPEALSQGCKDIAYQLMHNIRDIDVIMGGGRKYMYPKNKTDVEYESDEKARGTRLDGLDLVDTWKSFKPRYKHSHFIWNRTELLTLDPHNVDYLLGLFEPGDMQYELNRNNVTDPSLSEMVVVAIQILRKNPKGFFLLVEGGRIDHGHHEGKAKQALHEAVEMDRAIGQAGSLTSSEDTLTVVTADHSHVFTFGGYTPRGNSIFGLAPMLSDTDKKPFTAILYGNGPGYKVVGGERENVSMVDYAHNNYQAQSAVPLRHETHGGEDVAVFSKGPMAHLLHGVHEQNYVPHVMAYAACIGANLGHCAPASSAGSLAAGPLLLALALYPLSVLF
Cav3 T inh: Cav3.2 calcium influx blockers – cell-based, Fluo-4 calcium fluorescence, FDSS, MLSMR library, primary screen; 4% of 100,000 active; AID 449739, 2010; B-score at 10 µM; Cav3.2-expressing cells; active compounds read low;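 active means single-dose well whose peak fluorescence ratio is a statistical outlier from its plate by either plate-standardised score or position-corrected B-score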
Smad3 FoxH1 inh: Smad3/FoxH1 peptide binding inhibitors, primary screen, biochemical, TR-FRET; Mothers against decapentaplegic homolog 3 (Homo sapiens), P84022; 0.29% of 88,000 active; inhibition, % at 25 µM; TR-FRET Smad3/Dy647-FoxH1 peptide binding, europium anti-His; AID 630, 2007;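 active means compounds that reduce the energy-transfer binding signal between the protein and its labelled peptide by more than half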;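 further: 0% = Smad3 plus labelled peptide maximal FRET and 100% = peptide-only background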
PostGolgi yeast: phenotypic screen on post-Golgi transport, primary screen; post-Golgi transport phenotypic cell assay; inhibition, % at 10 µM; 0.9% of 98,000 active; AID 739, 2007;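 further: yeast cells grown in 1536-well plates; yeast grown about 18 h at 30C before absorbance read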
Active calls of the source: *; . = no result given. Unless noted, no stated cut-off is given here; in the data, active means inhibition above about 30%; inactive means the rest.

SMILES	DAT uptake mod	PostGolgi ctrl	TNAP act mid DEA	Cav3 T inh	Smad3 FoxH1 inh	PostGolgi yeast
COC(=O)c1sccc1-c1ccc(/C=N/OCc2c(Cl)cccc2Cl)o1	-0.417	-4.3	.	-2.44	.	6.5
COc1ccc(CNC(=O)CSc2nc3c(c(=O)n(C)c(=O)n3C)n2C)cc1	.	.	.	.	-6.1	.
O=C(Oc1ccccc1Cl)c1ccc(-n2cncn2)nc1	-1.62	8.7	.	1.22	.	6.5
O=c1cc(N2CCN(c3ccccc3)CC2)[nH]c(=O)n1Cc1ccc(F)cc1	0.434	3.5	1	-6.12*	0.9	-2.2
Clc1cccc(NCc2nnc(SCc3ccccc3)o2)c1	-0.355	20.3	0.8	-2.32	-0.3	10.9
O=C1N(CC(=O)N2CCc3ccccc32)CCN1Cc1ccccc1Cl	-0.968	-0.5	1	-3.53*	-3.3	3.4
CSCCC(NS(=O)(=O)c1ccc(Cl)cc1)C(=O)OCC(=O)NC1CC1 (configuration not stated)	-1.31	-2.9	.	-0.234	-13.0	2.5
Cc1ccc(C)c(N(CC(=O)NC2CCCC2)C(=O)c2oc(C(C)(C)C)cc2C)c1	1.24	11.9	.	-4.75*	.	-4.0
COc1ccc(/C=C/C(=O)c2ccccc2)cc1COc1ccccc1F	-0.516	4.9	.	-4.15*	.	-8.8
O=C(CSc1nnc(CNc2ccc(F)cc2)o1)N1CCN(C(=O)c2ccco2)CC1	-0.277	7.7	1	-1.93	6.6	3.3
CCCC(c1cc(C(C)(C)C)c(O)cc1C)c1cc(C(C)(C)C)c(O)cc1C	.	.	.	.	0.8	.
O=C(NCCc1c[nH]c2ccccc12)c1cc2sccc2n1Cc1ccccc1	0.758	24.6	.	-4.96*	-1.9	7.4
COC(=O)[C@H](CCSC)NS(=O)(=O)c1ccccc1Br	-1	.	.	-0.337	.	.
CCCN1C(=O)C(O)(CC(=O)c2ccc3c(c2)OCCO3)c2ccccc21 (configuration not stated)	-0.577	5.9	1	0.473	13.0	6.1
O=C(CCc1ccccc1)N1CCN(c2ccc(Cl)cc2)CC1	1.37	5.3	.	-5*	4.5	12.4
CCOC(=O)Cn1c(S(=O)(=O)Cc2ccccc2Cl)nc(-c2ccccc2)c1-c1ccccc1	0.272	15.9	.	-7.31*	.	14.4
NS(=O)(=O)c1cccn1-c1ncc(C(F)(F)F)cc1Cl	-0.971	-1.4	.	0.282	-3.0	-5.0
CN1CC(=O)N(CC(=O)Nc2ccc(F)cc2)c2ccccc2C1=O	-0.431	-5.7	0.9	0.00981	-1.9	-6.3
Cc1ccc(S(=O)(=O)N[C@H](CO)C(=O)O)cc1	.	.	.	.	0.2	.
Cc1ccsc1/C=N/n1c(-c2ccco2)n[nH]c1=S	0.325	23.9	.	0.38	.	12.5
CCOC(=O)c1c(C)oc2c1c1c(c3ccccc32)OCN(Cc2cccnc2)C1	0.0398	35.2*	1	.	1.2	9.0
CCOC(=O)C1=C(CNCc2ccc(C)cc2)NC(=O)NC1c1ccc(OC)cc1 (configuration not stated)	0.732	2.2	0.9	-4.66*	-0.3	3.6
C=CCNc1nc(NCCO)nc(N2CCCC2)n1	-0.487	1.6	0.7	-1.01	13.9	2.8
O=C(NCc1cccc(F)c1)c1noc2c1CCCC2	-0.809	-1.7	0.9	-0.761	-2.8	-7.1
COc1ccc(Br)cc1/C=N/NC(=O)CNC(=O)/C=C/c1ccccc1	0.761	17.2	.	-7.55*	.	-0.5
SMILES	DAT uptake mod	PostGolgi ctrl	TNAP act mid DEA	Cav3 T inh	Smad3 FoxH1 inh	PostGolgi yeast
Cc1cc2cc(C(c3nnnn3Cc3ccco3)N3CCc4ccccc43)c(=O)[nH]c2cc1C (configuration not stated)	-1	6.1	0.9	-1.95	4.5	-8.2
CC(C)C1=C[C@@]23CC[C@@H]4[C@](C)(CCC[C@@]4(C)C(=O)O)[C@@H]2C[C@@H]1[C@H](C(=O)O)[C@@H]3C(=O)O	.	.	.	.	86.8*	.
Cc1cc(N2C(=O)C(=O)/C(=C(/O)c3ccc(F)cc3)C2c2ccc(Cl)cc2)no1 (configuration not stated)	0.538	9.3	1	-6.16*	4.8	-2.4
O=C1NC(=S)N/C1=C/c1cc([N+](=O)[O-])ccc1O	-2.13*	0.6	.	-0.93	16.1	4.0
Cc1ccc(CNC(=O)C(=O)NCC2OCCN2S(=O)(=O)c2cccs2)cc1 (configuration not stated)	-0.574	.	.	-4.69*	.	.
O=C1CC(SCCc2nc3ccccc3[nH]2)C(=O)N1c1ccc(Cl)cc1 (configuration not stated)	2.2	1.8	.	-6.55*	.	1.9
CC1CCCCN1C(=O)CSc1ccc(-c2ccc(F)cc2)nn1 (configuration not stated)	1.71	44.8*	1	2.42	-1.3	-5.0
O=C(Cn1ncc2c1-c1ccccc1OC2)Nc1nc2ccccc2s1	-0.673	46.8*	1	-9.42*	2.4	-10.5
COc1ccc(OC)c(Nc2cc(C)nc3ccccc23)c1	1.46	1.9	0.9	-0.0948	3.4	1.7
CCOC(=O)CNC(=O)C(Cc1ccccc1)NS(=O)(=O)c1ccc2c(c1)CCC(=O)N2 (configuration not stated)	-0.0464	.	0.8	0.0889	4.8	.
O=S1(=O)C=C(Oc2ccc3ccccc3c2)c2ccccc21	-1.51	34.0*	.	-0.295	-13.0	-7.2
Cc1ccc(C(=O)NCc2ccco2)cc1S(=O)(=O)Nc1cccc(Cl)c1	-0.065	16.9	.	-5.96*	.	-5.7
C=CCOc1ccc(NC(=O)C(=O)NCCCn2ccnc2)cc1	-0.252	4.4	.	0.735	.	-8.2
Cc1nc(CSc2ccc(Cl)cc2)cc(N2CCOCC2)n1	0.121	0.9	.	-0.406	.	4.5
O=P(O)(COc1ccccc1)COc1ccccc1	-0.136	6.6	1	0.098	.	-5.6
CN(C)C(=O)Oc1ccc[n+](C)c1	-0.489	.	0.8	0.208	9.1	.
Cc1cccc(NC(=O)CSc2nnc(-c3ccc(S(=O)(=O)N4CCOCC4)cc3)n2C)c1	0.56	6.9	0.9	1.34	8.8	13.3
CCCN1/C(=C2/SC(=S)N(CC)C2=O)C=Cc2ccccc21	0.121	14.5	.	0.191	1.3	-6.0
COc1cccc(NC(=O)CN2CCN(S(=O)(=O)c3ccc(F)cc3)CC2)c1	-0.119	0.1	.	0.0261	10.9	-2.4
CSc1nncn1/N=C/c1ccccc1F	0.221	-7.8	.	0.523	6.6	.
CSc1nncn1/N=C/c1ccc2c(c1)OCO2	-0.16	9.7	.	0.405	-7.1	-2.0
Cc1cc(C(C)(C)C)oc1C(=O)N(CC(=O)NC1CCCC1)Cc1ccc(F)cc1	0.884	8.1	.	-1.33	.	-3.5
CC(C)OC(=O)c1nnn(-c2nonc2N)c1CSc1ccccn1	-0.61	37.0*	0.9	.	6.0	9.4
